Screens as filed in PubChem.
A selection: hits, their analogues and other compounds. The true share with any hit is near 3.2%.
BRCT PPI green: BRCA1 BRCT-phosphoprotein interaction inhibition; BRCA1 BRCT-phosphopeptide binding, green fluorescence polarization; Potency, µM (highest dose often 76.9 µM), for the others: at the highest dose activity change, negative = inhibition, usual class: inhibitors; 75,000 tested, 0.05% active; AID 875;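 also: potency is read from the fitted curve at half-maximal effect; plate controls were peptide without protein for full effect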
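Compounds were incubated for 12 min at room temperature with a complex of 100 nM fluorescein-tagged pBACH1 decapeptide and 250 nM His-tagged BRCT protein. Buffer was phosphate pH 7.3 with EDTA, DTT and Tween 20. Disruption of binding lowers the polarization signal.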
TSHR ag: TSH receptor (human) agonism | P16473 | HEK293-CNG-TSHR cells (CNG channel as cAMP sensor), membrane potential dye, cAMP | Potency, µM (titrated, usually from 57.1 µM), inactives show top-dose activation, actives largely listed as activators | 73,000 tested, 0.48% active | AID 926; active = well fitted activation curve with a large enough effect in the main read-out, with a control signal flat, not every such curve was filed as active; inconclusive = small, poorly fitted or top-dose-only effect, or a change in a side signal; inactive = no such curve, though single readings can be large or run the other way; % of control where 0% means no effect;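 also: the control signal comes from parental cells without the receptor; potency is read from the fitted curve at half-maximal effect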
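cAMP rise detected as CNG-channel membrane depolarization by fluorescent dye (emission 590 nm), 30 min after compound, following 60 min dye loading containing 100 uM RO 20-1724 at room temperature. Cells: TSHR/CNG HEK 293, with parental CNG HEK 293 as control.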
HEK293 cAMP cs: parental HEK293 cAMP activation (counter-screen); Potency, µM (top dose mostly 57.1 µM), for inactives: at the top dose activation, actives largely listed as activators; 73,000 tested, 2.5% active; parental HEK293 CNG cAMP sensor, membrane potential fluorescence; AID 938; also: potency is read from the fitted curve at half-maximal effect; % of control where 0% means no effect; nearly all actives have a fitted effect of over 55% in size
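Parental HEK 293 cells stably expressing a cAMP-gated CNG channel were loaded with membrane potential dye containing 100 uM RO 20-1724 for 60 min. Compound added for 30 min; depolarization read as fluorescence intensity at 590 nm.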
Pol III holo inh: inhibitors of bacterial DNA polymerase III holoenzyme | reconstituted DNA polymerase III holoenzyme replication, biochemical | Potency, µM (top dose mostly 57.1 µM), for the others: at the top dose activity change, negative = inhibition | 71,000 tested, 0.25% active | AID 603; also: potency is read from the fitted curve at half-maximal effect; % is scaled to controls: 0 for no effect and ±100 for the full control effect
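Reconstituted *E. coli* holoenzyme (0.35 nM Pol III, 1 nM beta, 154 nM SSB, 2 nM primase) was preincubated with compound for 15 min at RT. Synthesis on 1.4 nM ssM13Gori ran 35 min, then was stopped with PicoGreen/EDTA and read as dsDNA fluorescence.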
TsaE inh: displaces an ADP probe from E. coli YjeE (TsaE); P0AF67; purified YjeE enzyme, qHTS inhibition assay; Potency, µM; 71,000 tested, 0.05% active
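Fluorescence polarization of a BODIPY Texas Red–ADP probe (2 uM) bound to purified YjeE (10 uM) was read after 15 min room-temperature incubation with compounds. Loss of polarization marks inhibitors; ADP serves as titrated control.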
BRCT inh red: disrupts BRCA1 BRCT binding to phosphoprotein, red fluorophore readout; P38398; BRCT-phosphopeptide binding, red fluorescence polarization; Potency, µM (highest dose often 76.9 µM), inactives show top-dose activity change, negative = inhibition, actives largely listed as inhibitors; 75,000 tested, 0.03% active; AID 892; also: % is scaled to controls: 0 for no effect and ±100 for the full control effect
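Rhodamine-labelled pBACH1 10-mer (100 nM) bound to BRCT domain (100 nM) at pH 7.3; compounds incubated 12 min room temperature, polarization read. Free peptide defines full inhibition; unlabelled decapeptide titrated as control.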
Starred values were filed as active, the others as inactive; [ ] = dose if it differs, or a comment. Unless noted, calls follow the shape of the dose curve; as a rule, active = well fitted curve in the direction sought with a large enough effect; inconclusive = small, poorly fitted or top-dose-only effect, or another doubt; inactive = no such curve, though single readings can be large; an effect the other way counts as inactive or inconclusive.

For COc1ccccc1-c1cncnc1Nc1ccc(F)cc1 the results were BRCT PPI green 1%, TSHR ag 22%, HEK293 cAMP cs -13%, Pol III holo inh -1%, TsaE inh inactive and BRCT inh red 0%.
Screening CCN1C(=O)C2(Nc3ccccc3-c3nc4ccccc4n32)c2cc(OC)ccc21 (configuration not stated) returned BRCT PPI green -2%, TSHR ag inconclusive, HEK293 cAMP cs 7.9µM*, Pol III holo inh 2%, TsaE inh inactive and BRCT inh red 0%.
Fc1ccc(Cn2nnnc2CN2CCN(C3CCCCC3)CC2)cc1 was read as BRCT PPI green -3%, TSHR ag inconclusive, HEK293 cAMP cs 10µM*, Pol III holo inh -11%, TsaE inh inactive and BRCT inh red 0%.
`N[C@@H](CSS(=O)(=O)O)C(=O)O` gave BRCT PPI green -2%, TSHR ag 2%, HEK293 cAMP cs 8%, Pol III holo inh -3%, TsaE inh inactive and BRCT inh red -1%.
`COC(=O)c1ccc(NC(=O)c2ccc(CN3CCOCC3)cc2)cc1` gave BRCT PPI green -2%, TSHR ag 15%, HEK293 cAMP cs 11%, Pol III holo inh -5%, TsaE inh inactive and BRCT inh red -1%.
Cn1c(C(=O)OC(C(=O)NC2CCCCC2)c2ccncc2)cc2sccc21 (configuration not stated) was read as BRCT PPI green 1%, TSHR ag inconclusive, HEK293 cAMP cs 16µM*, Pol III holo inh -4%, TsaE inh inactive and BRCT inh red 0%.
Screening COC(=O)[C@@]1(Cc2ccc(OC)cc2)[C@H]2c3cc(C(=O)N(C)C)n(Cc4ccc(C)o4)c3C[C@H]2CN1C(=O)c1ccccc1 returned BRCT PPI green 2%, TSHR ag inconclusive, HEK293 cAMP cs 16µM*, Pol III holo inh 10%, TsaE inh inactive and BRCT inh red 0%.
Cc1ccc(NC(=O)CN(c2cc(C)cc(C)c2)S(=O)(=O)c2c(C)noc2C)nc1 was read as BRCT PPI green 1%, TSHR ag inconclusive, HEK293 cAMP cs 20µM*, Pol III holo inh -10%, TsaE inh inactive and BRCT inh red 0%.
Screening COc1ccc(OC)c(CNC(=O)C2CCN(S(=O)(=O)N3CCCC3)CC2)c1 returned BRCT PPI green -2%, TSHR ag 1%[11.4 µM], HEK293 cAMP cs 3%, Pol III holo inh -1%, TsaE inh inactive and BRCT inh red -1%.
`COC(=O)[C@@]1(Cc2ccc(F)cc2)[C@H]2c3cc(C(=O)N4CCCC4)n(Cc4cc(F)cc5c4OCOC5)c3C[C@H]2CN1C(=O)c1ccccc1` gave BRCT PPI green 3%, TSHR ag inconclusive, HEK293 cAMP cs inconclusive, Pol III holo inh 14%, TsaE inh inactive and BRCT inh red 2%.
COc1cc2c(cc1OC)-c1cc(NC3CCCCCC3)nc(=O)n1CC2 was read as BRCT PPI green 8%, TSHR ag 10µM*, HEK293 cAMP cs 19%, Pol III holo inh -10%, TsaE inh inactive and BRCT inh red 1%.
COc1ccc2c(c1)c(=O)oc1cc(OCC(=O)N3CCCC(C)C3)ccc12 (configuration not stated) was read as BRCT PPI green 2%, TSHR ag inconclusive, HEK293 cAMP cs 32µM*, Pol III holo inh -8%, TsaE inh inactive and BRCT inh red -1%.
For Cn1cnc([N+](=O)[O-])c1[Se]c1nc(N)nc2c1ncn2[C@@H]1O[C@@H](CO)[C@H](O)[C@@H]1O the results were BRCT PPI green -2%[15.4 µM], TSHR ag -2%[11.4 µM], HEK293 cAMP cs -3%[11.4 µM], Pol III holo inh -9%[11.4 µM], TsaE inh inactive and BRCT inh red -1%[15.4 µM].
`CC[C@@H]1[C@H]2CCCCN3[C@@H]2[C@@H](C[C@H]3[C@@H]2C[C@H](C)C(=O)O2)[C@@H]2[C@H]1OC(=O)[C@H]2C` gave TSHR ag 3%, HEK293 cAMP cs 9%, Pol III holo inh -9% and TsaE inh inactive.
For CCOc1ccc(-c2nn3c(-c4ccc(F)cc4)nnc3s2)cc1 the results were BRCT PPI green -1%, HEK293 cAMP cs 24%, Pol III holo inh -3%, TsaE inh inactive and BRCT inh red 0%.
`COCCOC(=O)C1=C(C)NC(=O)NC1c1cn(-c2ccccc2)nc1-c1cccs1` (configuration not stated) gave BRCT PPI green 4%, TSHR ag 17%, HEK293 cAMP cs 1%, Pol III holo inh -1%, TsaE inh inactive and BRCT inh red 0%.
Screening Cc1ccc(S(=O)(=O)N(CC(=O)O)c2cccc(Cl)c2)cc1 returned BRCT PPI green 0%, TSHR ag 18%, HEK293 cAMP cs 14% and BRCT inh red 0%.
`O=c1[nH]c(SCc2cccc([N+](=O)[O-])c2)nc2nc[nH]c12` gave BRCT PPI green 0%[15.4 µM], TSHR ag 4%[11.4 µM], HEK293 cAMP cs -4%[11.4 µM], Pol III holo inh -6%[11.4 µM], TsaE inh inactive and BRCT inh red 1%[15.4 µM].
`O=C(NCCc1ccc2c(c1)OCO2)C1CCN(S(=O)(=O)c2ccc(Cl)cc2)CC1` gave BRCT PPI green 0%, TSHR ag inconclusive, HEK293 cAMP cs 13µM*, Pol III holo inh -9%, TsaE inh inactive and BRCT inh red 1%.
C[C@H]1CC(C)(C)C[C@@](OCCN2CCCCC2)(c2ccccc2)C1 was read as BRCT PPI green -1%[15.4 µM], TSHR ag inconclusive, HEK293 cAMP cs 5µM*, Pol III holo inh -8%[11.4 µM], TsaE inh inactive and BRCT inh red -1%[15.4 µM].
O=C(CN(Cc1ccc2c(c1)OCO2)C(=O)CSc1nc2ccccc2o1)NC1CCCCC1 was read as BRCT PPI green 0%, TSHR ag inconclusive, HEK293 cAMP cs 16µM*, Pol III holo inh -2%, TsaE inh inactive and BRCT inh red -1%.
`CCOC(=O)c1cccc(NC(=O)c2cc3sccc3n2C)c1` gave BRCT PPI green -1%, TSHR ag inconclusive, HEK293 cAMP cs 10µM*, Pol III holo inh 3%, TsaE inh inactive and BRCT inh red -2%.
CCCn1c(=O)c2ccccc2n2c(SCCOc3ccc(Cl)cc3)nnc12 was read as BRCT PPI green -2%, TSHR ag inconclusive, HEK293 cAMP cs 25µM*, Pol III holo inh 2%, TsaE inh inactive and BRCT inh red -1%.
O=C(OCc1nnc(-c2ccccc2)o1)C1=COCCO1 was read as BRCT PPI green -1%, TSHR ag 1%, HEK293 cAMP cs 4%, Pol III holo inh -1%, TsaE inh inactive and BRCT inh red 0%.
